From PubChem BioAssay (Tox21)
Values joined by “and” are separate entries in the source; they are usually repeats but may differ in a detail not shown here. Identical values can stand only once. Records with an inconclusive call do not appear. Active and inactive are the calls of the source. Calls follow the shape of the full dose curve.

What was measured:
[1] = molecular target: Acetylcholinesterase (Homo sapiens) (UniProt P22303); assay: Acetylcholinesterase (AChE) small molecule antagonists: colormetric cell-based qHTS assay (AID 1347395); also: nearly all actives have a fitted effect of over 30% in size; also: potency is read from the fitted curve at half-maximal effect
Summary of the method: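 SH-SY5Y cells; cpd 30 min 37 C; + DTNB/acetylthiocholine, 90 min 37 C; colorimetric thiocholine read; qHTS.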

[2] = molecular target: Acetylcholinesterase (Homo sapiens) (UniProt P22303); assay: Acetylcholinesterase (AChE) small molecule antagonists: enzyme-based qHTS assay (AID 1347397); conditions: Potency: AChE enzyme activity inhibition; outcome: AChE enzyme activity inhibition; also: nearly all actives have a fitted effect of over 55% in size; also: potency is read from the fitted curve at half-maximal effect
Summary of the method: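 Absorbance-based detection of thiocholine with DTNB served as the read-out. Recombinant human AChE was exposed to compound for 30 min at RT before a 10 min RT incubation with acetylthiocholine.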

[3] = molecular target: Acetylcholinesterase (Homo sapiens) (UniProt P22303); assay: Acetylcholinesterase (AChE) small molecule antagonists: fluorescence cell-based qHTS assay (AID 1347398); conditions: Potency: AChE activity; outcome: AChE activity; also: nearly all actives have a fitted effect of over 50% in size; also: potency is read from the fitted curve at half-maximal effect
Summary of the method: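 Fluorimetric cell-based assay: intact SH-SY5Y cells, 30 min compound preincubation at 37 C, acetylthiocholine substrate with thiol probe Thiolite Green, 40 min RT development, fluorescence 490/520 nm.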

[4] = molecular target: Acetylcholinesterase (Homo sapiens) (UniProt P22303); assay: Acetylcholinesterase (AChE) small molecule antagonists: enzyme-based qHTS assay with human liver microsomes (AID 1347399); conditions: Potency: qHTS inhibition; outcome: qHTS inhibition; also: nearly all actives have a fitted effect of over 60% in size
Summary of the method: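 Recombinant human AChE (50 mU/mL in the enzyme mix) and human liver microsomes (0.25 mg/mL final) were preincubated with compound and NADPH (0.25 mg/mL final) for 30 min at 37 C. Acetylthiocholine/DTNB was then added; thiocholine was read colorimetrically after 10 min at room temperature.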
% is scaled to controls: 0 for no effect and ±100 for the full control effect.

Sequence of Acetylcholinesterase (Homo sapiens) (P22303 whole entry, looked up): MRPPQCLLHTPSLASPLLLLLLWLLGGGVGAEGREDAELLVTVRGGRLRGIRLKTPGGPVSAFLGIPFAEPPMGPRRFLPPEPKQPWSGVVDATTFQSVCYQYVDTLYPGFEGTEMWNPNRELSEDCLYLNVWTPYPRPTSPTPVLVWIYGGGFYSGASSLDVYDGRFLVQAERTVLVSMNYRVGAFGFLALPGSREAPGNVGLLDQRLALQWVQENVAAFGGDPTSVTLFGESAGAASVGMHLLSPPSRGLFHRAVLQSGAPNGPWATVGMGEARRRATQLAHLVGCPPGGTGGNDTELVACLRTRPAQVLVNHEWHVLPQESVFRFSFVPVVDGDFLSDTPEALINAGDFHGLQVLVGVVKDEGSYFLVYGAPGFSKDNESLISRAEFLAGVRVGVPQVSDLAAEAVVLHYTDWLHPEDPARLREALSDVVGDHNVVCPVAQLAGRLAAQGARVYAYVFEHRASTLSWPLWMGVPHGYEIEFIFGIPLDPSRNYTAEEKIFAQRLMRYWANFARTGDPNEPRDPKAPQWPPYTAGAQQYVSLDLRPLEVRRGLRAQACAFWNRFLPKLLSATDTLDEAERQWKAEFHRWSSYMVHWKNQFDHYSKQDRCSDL

OCC(CO)(CO)CO
inactive: Potency [1] | Potency [2] | Potency [3] | Potency [4]

CC(=O)[C@@]1(O)CC[C@H]2[C@@H]3C[C@H](C)C4=CC(=O)CC[C@]4(C)[C@H]3CC[C@@]21C
inactive: Potency [1] | Potency [2] | Potency [3] | Potency [4]

C=CCOc1cc(Cl)ccc1C(=O)NCCN(CC)CC
inactive: Potency [1] | Potency [2] | Potency [3] | Potency [4]

Oc1ccc(Cl)cc1Sc1cc(Cl)ccc1O
inactive: Potency [1] | Potency [2] | Potency [3] | Potency [4]

Oc1cc(O)c(Cl)cc1Cl
inactive: Potency [1] | Potency [2] | Potency [3] | Potency [4]

CC(C)(c1ccc(Oc2ccc(N)cc2)cc1)c1ccc(Oc2ccc(N)cc2)cc1
inactive: Potency [1] | Potency [2] | Potency [3] | Potency [4]

COC(OC)C(C)c1ccccc1 (stereo unspecified)
inactive: Potency [1] | Potency [2] | Potency [3] | Potency [4]

Nc1cc(S(=O)(=O)O)ccc1S(=O)(=O)O
inactive: Potency [1] | Potency [2] | Potency [3] | Potency [4]

COc1cc(/C=C/C(=O)CC(=O)/C=C/c2ccc(O)c(OC)c2)ccc1O
inactive: Potency [1] | Potency [2] | Potency [3] | Potency [4]

Cc1ccc2ccccc2n1
inactive: Potency [1] | Potency [2] | Potency [3] | Potency [4]

O=C(NCN1CCOCC1)c1cnccn1
inactive: Potency [1] | Potency [2] | Potency [3] | Potency [4]

CCCCC1CCC(O)CC1 (stereo unspecified)
inactive: Potency [1] | Potency [2] | Potency [3] | Potency [4]

Nc1cccc(N)n1
inactive: Potency [1] | Potency [2] | Potency [3] | Potency [4]

OC(CCN1CCCCC1)(c1ccccc1)C1CCCCC1 (stereo unspecified)
inactive: outcome [1] | outcome [2] | outcome [3] | outcome [4]

CCCCCCCCCC(=O)O
inactive: Potency [1] | Potency [2] | Potency [3] | Potency [4]

CCCCCCCCCCCC(=O)N(CC)CC
inactive: Potency [1] | Potency [2] | Potency [3] | Potency [4]

CC1(C)CC(=O)CC(C)(C)N1
inactive: Potency [1] | Potency [2] | Potency [3] | Potency [4]

C=CC(=O)OCCCCCC
inactive: Potency [1] | Potency [2] | Potency [3] | Potency [4]

O=C1c2ccccc2Cc2ccccc21
inactive: Potency [1] | Potency [2] | Potency [3] | Potency [4]

CN1C(=O)CC[C@H]1c1cccnc1
inactive: Potency [1] | Potency [2] | Potency [3] | Potency [4]

NC(=O)NC(N)=O
inactive: Potency [1] | Potency [2] | Potency [3] | Potency [4]

C=CCOCC(CC)(CO)COCC=C
inactive: Potency [1] | Potency [2] | Potency [3] | Potency [4]

CC1(C)O[C@@H]2C[C@H]3[C@@H]4C[C@H](F)C5=CC(=O)C=C[C@]5(C)[C@H]4[C@@H](O)C[C@]3(C)[C@]2(C(=O)CO)O1
inactive: Potency [1] | Potency [2] | Potency [3] | Potency [4]

C[C@]12CC[C@@H]3c4ccc(O)cc4CC[C@H]3[C@@H]1CC[C@@H]2OC(=O)CCC1CCCC1
inactive: Potency [1] | Potency [2] | Potency [3] | Potency [4]

CC(=O)Nc1ccc(N=Nc2cc(C)ccc2O)cc1
active: Potency [2] 22.4 µM
inactive: Potency [1] | Potency [3] | Potency [4]

CCCCC(CC)CN1CN(CC(CC)CCCC)CC(C)(N)C1 (stereo unspecified)
inactive: Potency [1] | Potency [2] | Potency [3] | Potency [4]

CC(=O)c1ccc(C(C)=O)cc1
inactive: Potency [1] | Potency [2] | Potency [3] | Potency [4]

CCN(CC)CCOC(=O)C1(C2CCCCC2)CCCCC1
inactive: Potency [1] | Potency [2] | Potency [3] | Potency [4]

Cc1cc(=O)[nH]c(C(C)C)n1
inactive: Potency [1] | Potency [2] | Potency [3] | Potency [4]

NS(=O)(=O)c1ccc(N2CCCCS2(=O)=O)cc1
inactive: Potency [1] | Potency [2] | Potency [3] | Potency [4]

CC(=O)c1ccccc1O
inactive: Potency [1] | Potency [2] | Potency [3] | Potency [4]

O=C1O[C@@H]2[C@@H](O)[C@H](O)O[C@@H]2[C@H]1O
inactive: Potency [1] | Potency [2] | Potency [3] | Potency [4]

Cc1cc(C)c(N=Nc2c(O)c(S(=O)(=O)O)cc3cc(S(=O)(=O)O)ccc23)cc1C
inactive: activity, negative = inhibition [1] 0.116% [at 10.5 µM] | activity change, negative = inhibition [2] 0.136% [at 10.5 µM] | activity change, negative = inhibition [3] -0.662% [at 10.5 µM] | activity change, negative = inhibition [4] 0.432% [at 10.5 µM]

CCc1ccc(CC)cc1
inactive: Potency [1] | Potency [2] | Potency [3] | Potency [4]

CC(c1cc2ccccc2s1)N(O)C(N)=O (stereo unspecified)
inactive: Potency [1] | Potency [2] | Potency [3] | Potency [4]

Cc1ccc(S(=O)(=O)Oc2ccc(N=Nc3ccc(-c4ccc(N=Nc5c(O)ccc6cc(S(=O)(=O)O)cc(S(=O)(=O)O)c56)c(C)c4)cc3C)cc2)cc1
active: Potency [2] 8.97 µM and 4.12 µM
inactive: Potency [1] | Potency [3] | Potency [4]

O=C1NCCN1CCO
inactive: Potency [1] | Potency [2] | Potency [3] | Potency [4]

CCCC/C=C\CCCCCCCCCC=O
inactive: Potency [1] | Potency [2] | Potency [3] | Potency [4]

O=C(OCCCCCOC(=O)c1ccccc1)c1ccccc1
inactive: Potency [1] | Potency [2] | Potency [3] | Potency [4]

Nc1nnc(-c2cccc(Cl)c2Cl)c(N)n1
inactive: Potency [1] | Potency [2] | Potency [3] | Potency [4]

CC(=O)/C=C/C1=C(C)CCCC1(C)C
inactive: Potency [2] | Potency [4]
active: Potency [1] 35.6 µM | Potency [3] 10.2 µM

CC(C)Nc1ccccc1
inactive: Potency [1] | Potency [2] | Potency [3] | Potency [4]

CCCc1ccccc1
inactive: Potency [1] | Potency [2] | Potency [3] | Potency [4]

Nc1ccc(C(=O)O)cc1
inactive: Potency [1] | Potency [2] | Potency [3] | Potency [4]

COc1cc2c(cc1N)oc1ccccc12
inactive: Potency [1] | Potency [2] | Potency [3] | Potency [4]

NCc1ccccc1Sc1ccccc1CO
inactive: Potency [1] | Potency [2] | Potency [3] | Potency [4]

CO[C@H]1C=CO[C@@]2(C)Oc3c(C)c(O)c4c(O)c(c(/C=N/N5CCN(C)CC5)c(O)c4c3C2=O)NC(=O)/C(C)=C\C=C[C@H](C)[C@H](O)[C@@H](C)[C@@H](O)[C@@H](C)[C@H](OC(C)=O)[C@@H]1C
inactive: Potency [1] | Potency [2] | Potency [3] | Potency [4]

Cc1cc(O)c(C)c(C)c1O
inactive: Potency [1] | Potency [2] | Potency [3] | Potency [4]

CCCCCCCCOc1ccc(C(=O)O)cc1
inactive: Potency [1] | Potency [2] | Potency [3] | Potency [4]

O=S(=O)(O)c1cccc2ccccc12
inactive: Potency [1] | Potency [2] | Potency [3] | Potency [4]

COc1ccccc1N1CCN(CC(O)COc2cccc3ccccc23)CC1 (stereo unspecified)
inactive: Potency [1] | Potency [2] | Potency [3] | Potency [4]

CCCCC(=O)O[C@]1(C(=O)CO)[C@@H](C)C[C@H]2[C@@H]3CCC4=CC(=O)C=C[C@]4(C)[C@@]3(F)[C@@H](O)C[C@@]21C
inactive: Potency [1] | Potency [2] | Potency [3] | Potency [4]

CC(C)c1cccc(O)c1
inactive: Potency [1] | Potency [2] | Potency [3] | Potency [4]

O=S(=O)(O)c1cc(O)c(O)c(S(=O)(=O)O)c1
inactive: Potency [1] | Potency [2] | Potency [3] | Potency [4]

Cc1cc(=O)oc2cc(O)ccc12
inactive: Potency [1] | Potency [2] | Potency [3] | Potency [4]

CCOC(=O)C(=O)CCc1ccccc1
inactive: Potency [1] | Potency [2] | Potency [3] | Potency [4]

COC(C)CCO (stereo unspecified)
inactive: Potency [1] | Potency [2] | Potency [3] | Potency [4]

CCc1oc2ccccc2c1C(=O)c1cc(Br)c(O)c(Br)c1
inactive: Potency [1] | Potency [2] | Potency [3] | Potency [4]

CCCCS
inactive: Potency [1] | Potency [2] | Potency [3] | Potency [4]

CC/C=C\CC1=C(C)CCC1=O
inactive: Potency [1] | Potency [2] | Potency [3] | Potency [4]

CCCC(O)C(CC)CO (stereo unspecified)
inactive: Potency [1] | Potency [2] | Potency [3] | Potency [4]

C=CCS(=O)(=O)O
inactive: Potency [1] | Potency [2] | Potency [3] | Potency [4]

Clc1cccc(-c2cc(Cl)cc(Cl)c2)c1
inactive: Potency [1] | Potency [2] | Potency [3] | Potency [4]

NCCN1CCNCC1
inactive: Potency [1] | Potency [2] | Potency [3] | Potency [4]

O=[N+]([O-])c1ccc(/C=N\O)o1
inactive: Potency [1] | Potency [2] | Potency [3] | Potency [4]

COc1cc(S(=O)(=O)Nc2ccccc2)c(OC)cc1N
inactive: Potency [1] | Potency [2] | Potency [3] | Potency [4]

CC(C)(C)C1CCC(O)CC1 (stereo unspecified)
inactive: Potency [1] | Potency [2] | Potency [3] | Potency [4]

CCC(C)(CCCC(C)C)OC(C)=O (stereo unspecified)
inactive: Potency [1] | Potency [2] | Potency [3] | Potency [4]

O=C(c1ccc2c(c1)C(=O)OC2=O)c1ccc2c(c1)C(=O)OC2=O
inactive: Potency [1] | Potency [2] | Potency [3] | Potency [4]

CC(C)COC(=O)c1ccc(N)cc1
inactive: Potency [1] | Potency [2] | Potency [3] | Potency [4]

CCOC(=O)c1ccc(O)cc1
inactive: Potency [1] | Potency [2] | Potency [3] | Potency [4]

CCCCCCCCC
inactive: Potency [1] | Potency [2] | Potency [3] | Potency [4]

Cc1cccc(N(C)C(=S)Oc2ccc3ccccc3c2)c1
inactive: Potency [1] | Potency [2] | Potency [3] | Potency [4]

CC1=C(/C=C/C(C)=C/C=C/C(C)=C/CO)C(C)(C)CCC1
inactive: Potency [1] | Potency [2] | Potency [3] | Potency [4]

SCCOCCOCCS
inactive: Potency [1] | Potency [2] | Potency [3] | Potency [4]

O=[N+]([O-])c1ccc(NCCO)c(OCCO)c1
inactive: Potency [1] | Potency [2] | Potency [3] | Potency [4]

c1ccc2c(c1)-c1ccc3ccc4cccc5cc-2c1c3c45
inactive: Potency [1] | Potency [2] | Potency [3] | Potency [4]

CC(Cl)C(Cl)Cl (stereo unspecified)
inactive: Potency [1] | Potency [2] | Potency [3] | Potency [4]

CCCCC(CC)COC(=O)CC(C(=O)OCC(CC)CCCC)S(=O)(=O)O (stereo unspecified)
inactive: Potency [1] | Potency [2] | Potency [3] | Potency [4]
